{
  "source": "PubChem BioAssay (Tox21)",
  "note": "Results filed as inconclusive are left out. Where a call stands in place of a potency, no number is given. Unmarked numbers belong to inactive results. Active and inactive are the calls of the source. Calls come from the whole dose curve.",
  "data": [
    {"assay": "qHTS assay to identify small molecule agonists of the progesterone receptor (PR) signaling pathway - cell viability counter screen (AID 1346799); note: nearly all actives have a fitted effect of over 45% in size", "settings": "PR-UAS-bla HEK293T viability, CellTiter-Glo luminescence, 16 h; series mostly up to 92.4 µM", "excerpt": "National Center for Advancing Translational Sciences [NCATS]\nNIH Chemical Genomics Center [NCGC]\nU.S. Environmental Protection Agency [EPA]\nNational Institutes of Environmental Health Sciences [NIEHS]\nNational Toxicology Program [NTP]\nU.S. Food and Drug Administration [FDA]\nProgesterone receptor (PR), a nuclear hormone receptor, plays an important role in development, metabolic homeostasis and reproduction. It is activated by the steroid hormone progesterone. Endocrine disrupting chemicals (EDCs) and their interactions with steroid hormone receptors like PR causes disruption of normal endocrine function. To identify the compounds that stimulate PR signaling, a PR-UAS-bla GripTite cell line i.e. PR-UAS-bla HEK293T (Invitrogen, Carlsbad, CA, USA) containing a beta-lactamase reporter gene under the control of an UAS response element was used to screen Tox21 10K compound library. The cytotoxicity of the Tox21 compound library against the PR-bla cell line was tested in parallel by measuring the cell viability using CellTiter-Glo assay in the same wells.\nTox21 Assay Protocol Summary:\nPR-UAS-bla HEK293T cells were dispensed at 3,000 cells/5 uL of assay medium containing 2% charcoal stripped FBS per well into black wall/clear-bottom 1536-well plates using a Multidrop Combi (ThermoFisher Scientific, Waltham, MA) dispenser. After the assay plates were incubated at a 37C and 5% CO2 for 6 hr, 23 nL of compounds dissolved in DMSO, positive controls or DMSO only was transferred to the assay plate by a Pintool station (Kalypsys, San Diego, CA). The plates were incubated at 37C and 5% CO2 for 16 hr. Then 1 uL of LiveBLAzer B/G FRET substrate was added using a Flying Reagent Dispenser (FRD, Aurora Discovery, San Diego, CA), the plates were incubated at room temperature for 2 hours, and fluorescence intensity was measured by an Envision plate reader (PerkinElmer, Shelton, CT). For cell viability readout that measures cytotoxicity, 4 uL/well of CellTiter-Glo reagent was added into the assay plates using a FRD. After 30 min incubation at room temperature, the luminescence intensity in the plates was measured using a ViewLux (PerkinElmer) plate reader.", "values": [
      {"smiles": "Nc1cc(=O)[nH]c(N)n1", "Potency": "inactive"},
      {"smiles": "OC1CCCCC1c1ccccc1", "note": "(stereo not given)", "Potency": "inactive"},
      {"smiles": "COc1ccc(CCN(C)CCCC(C#N)(c2cc(OC)c(OC)c(OC)c2)C(C)C)cc1OC", "note": "(stereo not given)", "Potency": "inactive"},
      {"smiles": "CC(C)CCCC(C)N", "note": "(stereo not given)", "Potency": "inactive"},
      {"smiles": "COC(C)(C)CCCC(C)CC=O", "note": "(stereo not given)", "Potency": "inactive"},
      {"smiles": "Nc1nc2c(ncn2COC(CO)CO)c(=O)[nH]1", "Potency": "inactive"},
      {"smiles": "CCOC(=O)c1cccc(N)c1", "Potency": "inactive"},
      {"smiles": "NS(=O)(=O)c1ccccc1Cl", "Potency": "inactive"},
      {"smiles": "C[N+](C)(C)CC(O)CC(=O)[O-]", "note": "(stereo not given)", "Potency": "inactive"},
      {"smiles": "CC(C)(O)C(=O)c1ccccc1", "Potency": "inactive"},
      {"smiles": "OCCCC1CCCCC1", "Potency": "inactive"},
      {"smiles": "CCn1nc(C(=O)O)c(=O)c2cc3c(cc21)OCO3", "Potency": "inactive"},
      {"smiles": "OC(CCN1CCCCC1)(c1ccccc1)C1CC2C=CC1C2", "note": "(stereo not given)", "Potency": "inactive"},
      {"smiles": "O=C1OC(=O)C2CCCCC12", "note": "(stereo not given)", "Potency": "inactive"},
      {"smiles": "COC(=O)C1=C(C)NC(C)=C(C(=O)OC)C1c1ccccc1[N+](=O)[O-]", "Potency": "inactive"},
      {"smiles": "CCCCCCCCCCCCCCCCC", "Potency": "inactive"},
      {"smiles": "NCCCNCCSP(=O)(O)O", "activity change, negative = cytotoxicity": "17.5% [at 8.39 µM]"},
      {"smiles": "O=C1CCCCCCCCCCCN1", "Potency": "inactive"},
      {"smiles": "CO[Si](CCCOCC1CO1)(OC)OC", "note": "(stereo not given)", "Potency": "inactive"},
      {"smiles": "Nc1ccc(S(=O)(=O)Nc2ccnn2-c2ccccc2)cc1", "activity change, negative = cytotoxicity": "-4.95% [at 19 µM]"},
      {"smiles": "C=COCC1CCC(CO)CC1", "note": "(stereo not given)", "Potency": "inactive"},
      {"smiles": "CN1N=C(C(N)=O)CCC1=O", "Potency": "inactive"},
      {"smiles": "NC(=O)c1cn(Cc2c(F)cccc2F)nn1", "Potency": "inactive"},
      {"smiles": "CCC(C)C1CCCCC1=O", "note": "(stereo not given)", "Potency": "inactive"},
      {"smiles": "Cc1ccc(Cl)cc1Cl", "Potency": "inactive"},
      {"smiles": "C=CCS(=O)(=O)O", "Potency": "inactive"},
      {"smiles": "O=C1CCCC(=O)C1", "Potency": "inactive"},
      {"smiles": "CO[C@]12C[C@@H](COC(=O)c3cncc(Br)c3)CN(C)[C@@H]1Cc1cn(C)c3cccc2c13", "Potency": "inactive"},
      {"smiles": "Nc1c2c(nc3ccccc13)CCCC2O", "note": "(stereo not given)", "Potency": "inactive"},
      {"smiles": "O=C(c1ccccc1)C1CCCCC1", "Potency": "inactive"},
      {"smiles": "CCO[Si](CCC1CCC2OC2C1)(OCC)OCC", "note": "(stereo not given)", "Potency": "inactive"},
      {"smiles": "CCS(=O)(=O)c1ccc(OC)c(C(=O)OC)c1", "Potency": "inactive"},
      {"smiles": "COC(=O)NN", "Potency": "inactive"},
      {"smiles": "CCCCOCCOCCOCCCC", "Potency": "inactive"},
      {"smiles": "CC(C)NCCCC1(C(N)=O)c2ccccc2-c2ccccc21", "Potency": "inactive"},
      {"smiles": "CN(C)CCCNCCCN(C)C", "Potency": "inactive"},
      {"smiles": "CCc1cccc2c(CCO)c[nH]c12", "Potency": "inactive"},
      {"smiles": "CCCCCOC(=O)CCCCC", "Potency": "inactive"},
      {"smiles": "c1cnc(N2CCN(Cc3ccc4c(c3)OCO4)CC2)nc1", "Potency": "inactive"},
      {"smiles": "CC(=O)OCC(=O)[C@@]1(O)CCC2C3CCC4=CC(=O)CC[C@]4(C)C3[C@@H](O)C[C@@]21C", "note": "(stereo not given in full)", "Potency": "inactive"}
    ]}
  ]
}
